The source made the active and inactive calls. How the source made its calls: active means hit-call score of the fitted dose curve at least 0.9, where 1 is the maximum; inactive means score below 0.9.
Assay: ATG_NRF2_ARE_CIS: Attagene CIS-FACTORIAL HepG2 Assay for human Nuclear Factor Erythroid 2 Related Factor 2 (NFR2) response to Antioxidant Response Elements (ARE) (AID 2282992)
Conditions: HepG2 Attagene ARE/NRF2 reporter, transcription factor activity; actives raise or lower the signal
Protocol: ATG_CIS is a cell-based, multiplexed-readout assay that uses HepG2, a human liver cell line, with measurements taken at 24 hours after chemical dosing in a 24-well plate.ATG_NRF2_ARE_CIS is one of 52 assay component(s) measured or calculated from the ATG_CIS assay. It is designed to make measurements of mRNA induction, a form of inducible reporter, as detected with fluorescence intensity signals by Reverse transcription polymerase chain reaction (RT-PCR) and Capillary electrophoresis technology.Data from the assay component ATG_NRF2_ARE_CIS was analyzed into 1 assay endpoint. This assay endpoint, ATG_NRF2_ARE_CIS, was analyzed with bidirectional fitting relative to DMSO as the negative control and baseline of activity. Using a type of inducible reporter, measures of mRNA for gain or loss-of-signal activity can be used to understand the reporter gene at the transcription factor-level as they relate to the gene NFE2L2. Furthermore, this assay endpoint can be referred to as a primary readout, because this assay has produced multiple assay endpoints where this one serves a reporter gene function. To generalize the intended target to other relatable targets, this assay endpoint is annotated to the dna binding intended target family, where the subfamily is basic leucine zipper.
Human liver HepG2 cells are transiently transfected with multiple reporter transcription units (MRTUs) in 6-well plates using FuGene 6 reagent (Roche; 3 ml FuGene/1 mg DNA). The MRTU constructs are regulated by a cis-regulating element (promoter). […] A major difference between the CIS and TRANS system is that in CIS activities of endogenous TFs are measured, whereas the TRANS assay evaluates changes in activities of exogenous, chimeric NR-Gal4 proteins. […] At the end of 24 hour incubation, total RNA was isolated using TriZol reagent (Invitrogen). The isolated RNA is then reverse-transcribed using oligo(dT) primer and Mo-MLV reverse transcriptase (Invitrogen) with DNAse I (Ambion) treatment for 30 min. The one-tenth of the produced cDNA was amplified by PCR using Taq DNA polymerase (Invitrogen) and two reporter sequence-specific primers. The PCR products were fluorescently labeled by primer extension with 6-arboxyfluorescein (6-FAM) 5'-labeled reporter sequence-specific primer (2 min at 95 C, 20 s at 68 C and 10 min at 72 C) and these products were digested with 5U of HpaI (New England Biolabs) for 2h at 37 C. The fragments were purified using Qiaquick PCR columns (Qiagen), analyzed on an ABI 3130xL genetic analyzer (Applied Biosystems) with peak positions identified by using a set of X-rhodamine (ROX)-labeled MapMarker1000 molecular weight standards (BioVentures). The raw capillary electrophoresis data was processed using Attagraph software (Attagene).
For `CCCCCC(C)=O`, the outcome was “inactive”.
In the case of `Cc1occc(=O)c1OC(=O)C(C)C`, the outcome is reported as “inactive”.
For `CC(C)C[C@H](NC(=O)OCC1c2ccccc2-c2ccccc21)C(=O)O`, the AC50 was 31.1 µM (active).
In the case of `Cc1ccc(N)c(S(=O)(=O)O)c1`, the outcome is reported as “inactive”.
With `CCCSc1ccc2nc(NC(=O)OC)[nH]c2c1` the outcome was “inactive”.
In the case of `CCC(=O)OCCOc1ccccc1`, the outcome is reported as “inactive”.
For `Cc1ccc(S(=O)(=O)Oc2ccc(N=Nc3ccc(-c4ccc(N=Nc5c(O)ccc6cc(S(=O)(=O)O)cc(S(=O)(=O)O)c56)c(C)c4)cc3C)cc2)cc1`, the outcome was “inactive”.
For `COc1cc(Cl)c(OC)cc1N`, the outcome was “inactive”.
For `N[C@@H](Cc1cc(I)c(Oc2cc(I)c(O)c(I)c2)c(I)c1)C(=O)O`, the AC50 was 36.5 µM (active).
In the case of `C=CC(=O)OCCC#N`, the AC50 is reported as 25.9 µM (active).
For `CC[N+](C)(CC)CC`, the outcome was “inactive”.
In the case of `C#CC(C)N(C)C(=O)Nc1ccc(Cl)cc1` (stereo not given), the AC50 is reported as 48.4 µM (active).
In the case of `COc1ccc(CCN2CCC(Nc3nc4ccccc4n3Cc3ccc(F)cc3)CC2)cc1`, the AC50 is reported as 1.99 µM (active).
For `OC[C@H]1O[C@@H]2O[C@H]3[C@H](O)[C@@H](O)[C@@H](O[C@H]4[C@H](O)[C@@H](O)[C@@H](O[C@H]5[C@H](O)[C@@H](O)[C@@H](O[C@H]6[C@H](O)[C@@H](O)[C@@H](O[C@H]7[C@H](O)[C@@H](O)[C@@H](O[C@H]8[C@H](O)[C@@H](O)[C@@H](O[C@H]9[C@H](O)[C@@H](O)[C@@H](O[C@H]1[C@H](O)[C@H]2O)O[C@@H]9CO)O[C@@H]8CO)O[C@@H]7CO)O[C@@H]6CO)O[C@@H]5CO)O[C@@H]4CO)O[C@@H]3CO`, the outcome was “inactive”.
In the case of `CCOc1ccccc1O`, the outcome is reported as “inactive”.
With `C=C1C[C@]23C[C@@]1(O)CC[C@H]2[C@@]12C=C[C@H](O)[C@@](C)(C(=O)O1)[C@H]2[C@@H]3C(=O)O` the outcome was “inactive”.
With `NCc1ccco1` the outcome was “inactive”.
In the case of `NC(=S)NNC(N)=S`, the outcome is reported as “inactive”.
For `CC(C)c1ccccc1O`, the outcome was “inactive”.
For `CCCC(C)C(O)CC` (stereo not given), the outcome was “inactive”.
In the case of `CC=Cc1ccc(OC)c(OC)c1`, the outcome is reported as “inactive”.
For `[O-]n1ccccc1=S.[O-]n1ccccc1=S.[Zn+2]`, the outcome was “inactive”.
With `CCCCCCC(CO)CCCC` (stereo not given) the outcome was “inactive”.
For `CCCCCCCCCC(C)C=O` (stereo not given), the AC50 was 100 µM (active).
With `CCCCC1CCC(O)CC1` (stereo not given) the outcome was “inactive”.
With `CCC(C)c1cc([N+](=O)[O-])cc([N+](=O)[O-])c1OC(=O)OC(C)C` (stereo not given) the AC50 was 5.1 µM (active).
In the case of `CC1=CC[C@@]23C[C@@H]1C(C)(C)[C@@H]2CC[C@H]3C`, the AC50 is reported as 100 µM (active).
In the case of `CN(C)c1cccc(O)c1`, the outcome is reported as “inactive”.
In the case of `c1ccc(CCc2ccccc2)cc1`, the AC50 is reported as 149 µM (active).
For `CC(=O)C(C)O` (stereo not given), the outcome was “inactive”.
With `OC[C@H]1O[C@@H](Oc2ccc(O)cc2)[C@H](O)[C@@H](O)[C@@H]1O` the outcome was “inactive”.
In the case of `CCCOCCO`, the outcome is reported as “inactive”.
With `CCCC(C)=O` the outcome was “inactive”.
For `COC(=O)Nc1ccc(Cl)c(Cl)c1`, the AC50 was 100 µM (active).
With `O=C(O)c1ccc(O)cc1` the outcome was “inactive”.
In the case of `CC1=C(Br)C(=O)C(Br)=C/C1=C(/c1ccccc1S(=O)(=O)O)c1cc(Br)c(O)c(Br)c1C`, the outcome is reported as “inactive”.
In the case of `Cc1cc(CCC(=O)OCCOCCOCCOC(=O)CCc2cc(C)c(O)c(C(C)(C)C)c2)cc(C(C)(C)C)c1O`, the AC50 is reported as 23.4 µM (active).
With `COC(=O)C=C(C)CCC=C(C)C` the AC50 was 36.1 µM (active).
For `CC(C)(C)C1=CC(=O)C(C(C)(C)C)=CC1=O`, the AC50 was 13.7 µM (active).
For `CCCCCCCCCCCC(=O)OCC(O)CO` (stereo not given), the AC50 was 100 µM (active).
